The term AC50 denotes the midpoint of the concentration-response curve, whichever way the signal moves.

Read-out in test [1]: Collagen I, COL1A1 (gene 1277)
Kind of test: BSK_MyoF_CollagenI: BioMAP Diversity Plus: MyoF Assay for Collagen I Biomarker Activity (AID 2284238). The settings on record: primary human lung fibroblasts. Summed up:
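Measured by ELISA: Collagen I from human lung fibroblasts 24 h after compound addition, analysed for signal gain with DMSO as baseline; overt toxicity read from SRB staining of parallel cultures at the same time.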

Read-out in test [2]: Collagen III, COL3A1 (gene 1281)
Kind of test: BSK_MyoF_CollagenIII: BioMAP Diversity Plus: MyoF Assay for Collagen III Biomarker Activity (AID 2284239). The settings on record: primary human lung fibroblasts. Summed up:
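Multiplexed cell assay in lung fibroblasts, harvested at 24 h post-dose. Collagen III detected by ELISA, with positive-direction fitting relative to DMSO vehicle.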

Read-out in test [3]: Interleukin 17F (IL17F), IL17F (gene 112744)
As to the kind of experiment: BSK_BT_xIL17F: BioMAP Diversity Plus: BT Assay for Interleukin 17F (IL17F) Biomarker Activity (AID 2284243). The settings on record: primary human B cells with PBMC. In short, it runs like this:
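Luminex readout of IL-17F secretion, 24 h; cells: human B cells with PBMC; positive-direction analysis, DMSO control.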

Read-out in test [4]: Interleukin 2 (IL2), IL2 (gene 3558)
Kind of test: BSK_BT_xIL2: BioMAP Diversity Plus: BT Assay for Interleukin 2 (IL2) Biomarker Activity (AID 2284245). The settings on record: primary human B cells with PBMC. Summed up:
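Readout: supernatant IL-2 via Luminex xMAP after 24 h chemical dosing of a B cell/PBMC primary human co-culture. DMSO serves as negative control and baseline; increases in signal were fitted.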

Read-out in test [5]: Basic fibroblast growth factor (bFGF), FGF2 (gene 2247)
As to the kind of experiment: BSK_MyoF_bFGF: BioMAP Diversity Plus: MyoF Assay for Basic fibroblast growth factor (bFGF) Biomarker Activity (AID 2284246). Conditions: primary human lung fibroblasts. In short, it runs like this:
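Primary human lung fibroblast culture, 24 h compound exposure; ELISA read-out of bFGF. Positive-direction fit vs DMSO baseline. Cytotoxicity: SRB stain (0.1% SRB, 10% TCA fixation, 560 nm) in parallel wells.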

Read-out in test [6]: Collagen IV, COL4A1 (gene 1282)
Kind of test: BSK_MyoF_CollagenIV: BioMAP Diversity Plus: MyoF Assay for Collagen IV Biomarker Activity (AID 2284247). The settings on record: primary human lung fibroblasts. In short, it runs like this:
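ELISA read-out of Collagen IV in lung fibroblast cultures, 24 h post-dosing; gain of signal relative to DMSO vehicle baseline defines activity.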

Read-out in test [7]: Monokine induced gamma interferon (MIG), CXCL9 (gene 4283)
As to the kind of experiment: BSK_KF3CT_MIG: BioMAP Diversity Plus: KF3CT Assay for Monokine induced gamma interferon (MIG) Biomarker Activity (AID 2284248). Conditions: primary human keratinocytes with fibroblasts. Summed up:
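MIG in dosed human skin co-cultures was measured by ELISA at 24 h, relative to DMSO.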

Read-out in test [8]: Vascular cell adhesion molecule 1 (VCAM1), VCAM1 (gene 7412)
As to the kind of experiment: BSK_BF4T_VCAM1: BioMAP Diversity Plus: BF4T Assay for Vascular cell adhesion molecule 1 (VCAM1) Biomarker Activity (AID 2284249). Conditions: primary human bronchial epithelial cells with fibroblasts. Summed up: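 Cell-surface VCAM-1 quantified by ELISA after 24 h chemical exposure of human bronchial epithelial/dermal fibroblast co-cultures, with SRB staining in parallel wells for cytotoxicity; DMSO baseline, positive-direction fitting.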

Read-out in test [9]: Collagen I, COL1A1 (gene 1277)
As to the kind of experiment: BSK_hDFCGF_CollagenI: BioMAP Diversity Plus: hDFCGF Assay for Collagen I Biomarker Activity (AID 2284250). The settings on record: primary human foreskin fibroblasts. In short, it runs like this:
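ELISA read-out of Collagen I in human dermal foreskin fibroblast cultures, 24 h after dosing. Gain of signal versus DMSO vehicle defines activity.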

Read-out in test [10]: Interferon-inducible T-cell alpha chemoattractant (ITAC), CXCL11 (gene 6373)
As to the kind of experiment: BSK_hDFCGF_ITAC: BioMAP Diversity Plus: hDFCGF Assay for Interferon-inducible T-cell alpha chemoattractant (ITAC) Biomarker Activity (AID 2284251). Conditions: primary human foreskin fibroblasts. In short, it runs like this:
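Chemical dosing of primary human foreskin fibroblast cultures preceded ELISA measurement of I-TAC at 24 h. Response was analysed in the positive direction using DMSO as baseline, while parallel SRB staining measured cytotoxicity.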

Read-out in test [11]: Plasminogen activator inhibitor-1 (PAI1), SERPINE1 (gene 5054)
Kind of test: BSK_KF3CT_PAI1: BioMAP Diversity Plus: KF3CT Assay for Plasminogen activator inhibitor-1 (PAI1) Biomarker Activity (AID 2284252). The settings on record: primary human keratinocytes with fibroblasts. Summed up:
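Keratinocyte + dermal fibroblast co-culture (human primary); 24 h post-dose; PAI-1 by ELISA; gain-of-signal fit vs DMSO control.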

Test [12] can be described thus: UKN4_HCS_LUHMES_cell_viability: Viability Assessment in the University of Konstanz (UKN) Leist Lab Neurite Outgrowth Assay in human LUHMES cells (UKN4) (AID 2284232). Summed up:
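Day-2 differentiated LUHMES, 30000 cells/well, dosed ~30 min–2 h post-seeding; 24 h treatment incl. staining; Hoechst H-33342 + calcein-AM at 23.5 h; HCS imaging; DMSO-normalized, bidirectional fit.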

Test [13] in a line: UKN2_HCS_IMR90_cell_viability: Viability Assessment in the University of Konstanz (UKN) Leist Lab Neural Crest Cell Migration Assay in human induced IMR90 Pluripotent Stem Cells (UKN2) (AID 2284233).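 Note: viability of neural crest cells differentiated from IMR90 iPSC measured by calcein-AM fluorescence imaging; cells exposed to compound for 24 h after a 24 h migration phase.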 Summed up: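 cMINC format, iPSC-derived neural crest (IMR90); 24 h migration (EGF/FGF, N2-S), then 24 h toxicant. Calcein-AM/H-33342 stain 30 min; fluorescence intensity by HCS; DMSO-normalised, bidirectional fitting.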

A short description of test [14]: CCTE_Mundy_HCI_Cortical_NOG_BPCount: CCTE's Neurite Outgrowth Assay in rat cortical cells for Branch Point Count, Mundy Lab (AID 2284237). Summed up:
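Measured 50.33 h after dosing, this morphology endpoint uses rat primary cortical cultures labelled for betaIII-tubulin. Branch points are quantified by high-content imaging, with DMSO as negative control and baseline.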

Test [15] can be described thus: CCTE_Mundy_HCI_hNP1_Casp3_7: CCTE's Caspase-Glo 3/7 Assay in human neuroprogenitor cells for Apoptosis, Mundy Lab (AID 2284240). Summed up:
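Neuroepithelial-lineage stem cells from WA09 embryonic cells were treated with chemicals after 40–44 h of culture. Twenty-four hours later, caspase-3/7 activation was detected luminescently after a 30 min room-temperature reagent step, with DMSO as baseline.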

The nature of test [16]: CCTE_Mundy_HCI_hNP1_CellTiter: CCTE's Cell Titer-Glo 2 Assay in human neuroprogenitor cells for Viability, Mundy Lab (AID 2284241; active = hit-call score of the fitted dose curve at least 0.9, where 1 is the maximum). In short, it runs like this: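 Measures ATP content in human neural progenitors derived from WA09 embryonic cells. Read-out at 26.5 hours after dosing, with DMSO serving as the negative control and baseline.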
(In general: ATP-based viability assays read luminescence as a measure of living cells.)

Test [17] in a line: CCTE_Mundy_HCI_Cortical_Synap_Neur_Matur_NeuronCount: CCTE's Synaptogenesis and Neurite Maturation Assay in rat cortical cells for Neuron Count, Mundy Lab (AID 2284242; active = hit-call score of the fitted dose curve at least 0.9, where 1 is the maximum;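 for AC50: neuron number from Hoechst nuclei and MAP2 staining by high-content imaging; hits reduce neuron count versus DMSO baseline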). In short, it runs like this: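 Rat cortical cultures; AraC DIV 5; chemical dosing + media change DIV 7 to DIV 12 (288.33 h readout). Fix, Hoechst, anti-MAP2/anti-synaptophysin immunostain; HCI neuron count vs DMSO baseline.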

Test [18] is described as follows: TAMU_PeakParms_SingleDonor1434_QT: Texas A&M University (TAMU) 1.5-hr Human Induced Pluripotent Stem Cell (iPSC)-derived Cardiomyocytes Calcium (Ca+2) Flux Assay for Cardiotoxicity: QT (decay-rise ratio) (AID 2284235; active = hit-call score of the fitted dose curve at least 0.9, where 1 is the maximum). In short, it runs like this:
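Decay/rise ratio of calcium-flux fluorescence scored after 90 min exposure (37C) of donor 1434 iPSC cardiomyocytes to 0.2–100 uM (0.5% DMSO). Beat-cessation and severe-notch points removed; POD is EC05, a 5% rise over DMSO.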

Test [19] in a line: CCTE_Mundy_HCI_Cortical_NOG_NeuronCount: CCTE's Neurite Outgrowth Assay in rat cortical cells for Neuron Count, Mundy Lab (AID 2284236; active = hit-call score of the fitted dose curve at least 0.9, where 1 is the maximum;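 note: neurons counted by imaging betaIII-tubulin and Hoechst stained cortical cells; cells exposed to compound for about 48 hours before fixation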). Summed up:
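Read-out: neuron number by high-content imaging of betaIII-tubulin (Alexa Fluor-488) and Hoechst-labelled rat primary cortical cells.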

Test [20] is described as follows: TAMU_HCS_1.5hr_SingleDonor1434_Cytotoxicity: Cytotoxicity Assessment using High-content Screening (HCS) Fluorescent Imaging for the Texas A&M University (TAMU) 1.5-hr Human Induced Pluripotent Stem Cell (iPSC)-derived Cardiotoxicity Assay (AID 2284234; active = hit-call score of the fitted dose curve at least 0.9, where 1 is the maximum). Summed up: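 Nuclear counts from Hoechst 33342 imaging define cytotoxicity here, with EC10 (10% cell-count loss relative to DMSO) as point of departure. iPSC cardiomyocytes received 0.2-100 uM test chemical in 0.5% DMSO for 1.5 h at 37 C.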

Several values for one entry are separate records, joined by “and”; a condition that tells them apart may be missing. Identical values can stand only once. Inconclusive results are not listed. More than one record can exist for a structure, and the calls need not agree. Activity calls are given as the source filed them. Rule for the calls, unless noted: active = hit-call score of the fitted dose curve at least 0.9, where 1 is the maximum; inactive = score below 0.9.

`OCC(F)(OC(F)(F)C(F)(OC(F)(F)C(F)(F)C(F)(F)F)C(F)(F)F)C(F)(F)F` (centres undefined): the half-maximal activity concentration (AC50) was 5.55 µM (active) and 3.38 µM (active) in [1]; 5.14 µM (active) and 4.82 µM (active) in [2]; 5.47 µM (active) and 5.77 µM (active) in test [3]; 4.97 µM (active) in [4]; 3.9 µM (active) in test [6]; 5.41 µM (active) and 3.33 µM (active) in test [7]. Also, the AC50 is 2.4 µM (active) and 2.03 µM (active) in test [10]; 5 µM (active) and 4.79 µM (active) in test [11]. The result in [4], in [5], in test [6], in test [8] and in [9] was inactive.

As to `CC1(C)[C@H](C=C(Cl)Cl)[C@H]1C(=O)OCc1cccc(Oc2ccccc2)c1`, the result in test [1], in [2], in test [3], in test [4], in test [5] and in [6] was inactive.

`CC(C)Cc1ccc(C(C)C(=O)O)cc1` (centres undefined): the result in test [12], in test [13], in [14], in test [1], in [2] and in test [15] was inactive. Moreover, the result in test [16], in [17], in [3], in [4], in [5] and in test [6] was inactive.

With `N#CCCNCCC#N`, the outcome in test [18], in [19], in test [14], in test [15] and in test [16] was inactive.

On to `CCCCC(CC)COC(=O)COc1ccc(Cl)cc1C` (centres undefined), for which the outcome in test [13], in test [19] and in [14] was inactive. The results for the AC50 in test [15] and in test [17] were 50 µM (active) and 11.9 µM (active), respectively.

Take `N[C@@H](CCC(=O)O)C(=O)O`: the compound was classed as inactive in [14], in [15], in [16] and in test [17].

For the compound `CC/C(=C(\c1ccccc1)c1ccc(OCCN(C)C)cc1)c1ccccc1`, the half-maximal activity concentration (AC50) in [20] is 82.1 µM (active). Also, the result in test [18] was inactive.

Regarding `c1ccc2scnc2c1`, the call in [13], in test [19], in [14] and in test [15] was inactive.

With `OCCN1CCOCC1`, the outcome in test [1], in test [3], in test [4], in test [5] and in test [6] was inactive. Further, the AC50 in test [2] was 16 nM (active).

As to `CC=CC(=O)C1=C(C)C=CCC1(C)C`, the outcome in test [1], in test [2], in [3], in [4], in [5] and in test [6] was inactive.

Consider `CC1=CC(C)C(C=O)C(C)C1` (centres undefined) (tested in a mixture with another compound), for which the result in [1], in test [2], in test [3], in test [4], in test [5] and in [6] was inactive.
